Among all 5,500 compounds or so, about 2,000 (36%) were called active. About 18% were inconclusive and are not listed. No stated cut-off is given here; in the data, active means normalized growth mostly below about 0.91 (no sharp cut-off); inconclusive means no clear call, values can overlap the other calls; inactive means mostly above about 0.92. Some of the results follow.
Assay: chemical genetic growth profiling, strain panel (AID 1159580);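 further: tested at 20 µM; growth read once vehicle control cultures reached saturation at 30 °C; 1 = growth at the plate median or of vehicle wells; lower values mean less growth of the strain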
Details: growth OD
[1] = S. cerevisiae deletion strains, locus YAL013W, strain DEP1, active compounds read low
[2] = S. cerevisiae deletion strains, locus YDL101C, strain DUN1, active compounds read low
[3] = S. cerevisiae deletion strains, locus YGR078C, strain PAC10, active compounds read low
[4] = S. cerevisiae deletion strains, locus YHR030C, strain SLT2, active compounds read low
[5] = S. cerevisiae deletion strains, locus YJR075W, strain HOC1, active compounds read low
[6] = S. cerevisiae deletion strains, locus YNL153C, strain GIM3, active compounds read low
[7] = S. cerevisiae deletion strains, locus YNL322C, strain KRE1, active compounds read low
[8] = S. cerevisiae deletion strains, locus YPL055C, strain LGE1, active compounds read low
[9] = S. cerevisiae deletion strains, locus YPL241C, strain CIN2, active compounds read low
[10] = S. cerevisiae deletion strains, locus YHR079C, strain IRE1, active compounds read low
[11] = S. cerevisiae deletion strains, locus YJL095W, strain BCK1, active compounds read low
[12] = S. cerevisiae deletion strains, locus YJR066W, strain TOR1, active compounds read low
[13] = S. cerevisiae deletion strains, locus YLR113W, strain HOG1, active compounds read low
[14] = S. cerevisiae deletion strains, locus YNL183C, strain NPR1, active compounds read low
[15] = S. cerevisiae deletion strains, locus YOR231W, strain MKK1, active compounds read low
[16] = S. cerevisiae deletion strains, locus YPL256C, strain CLN2, active compounds read low

Measured: normalized growth

c1ccc(Sc2c(-c3ccccc3)nc3ccccn23)cc1
inactive: [2] 0.929 | S. cerevisiae deletion strains, locus YDR150W, strain NUM1, active compounds read low 0.8 | S. cerevisiae deletion strains, locus YHR087W, strain rtc3, active compounds read low 0.921 | S. cerevisiae deletion strains, locus YJR043C, strain POL32, active compounds read low 0.93 | S. cerevisiae deletion strains, locus YML094W, strain GIM5, active compounds read low 0.886 | [6] 0.931 | S. cerevisiae strains, strain wild type, active compounds read low 0.92
active: [1] 0.895 | S. cerevisiae deletion strains, locus YBR229C, strain ROT2, active compounds read low 0.9 | S. cerevisiae deletion strains, locus YCL061C, strain MRC1, active compounds read low 0.906 | S. cerevisiae deletion strains, locus YEL061C, strain CIN8, active compounds read low 0.869 | [3] 0.884 | [4] 0.193 | [5] 0.833 | S. cerevisiae deletion strains, locus YKL190W, strain CNB1, active compounds read low 0.79 | S. cerevisiae deletion strains, locus YLR039C, strain RIC1, active compounds read low 0.657 | S. cerevisiae deletion strains, locus YLR058C, strain SHM2 (second series), active compounds read low 0.899 | S. cerevisiae deletion strains, locus YLR085C, strain ARP6, active compounds read low 0.275 | S. cerevisiae deletion strains, locus YLR262C, strain YPT6, active compounds read low 0.78 | S. cerevisiae deletion strains, locus YMR219W, strain ESC1, active compounds read low 0.897 | S. cerevisiae deletion strains, locus YNL298W, strain CLA4 (second series), active compounds read low 0.781 | [7] 0.915 | S. cerevisiae deletion strains, locus YNR030W, strain Alg12, active compounds read low 0.714 | [8] 0.725 | [9] 0.692 | S. cerevisiae deletion strains, locus YPR135W, strain CTF4, active compounds read low 0.431

COc1ccc(C2CC(c3ccccc3)=Nc3ccccc3S2)cc1OC (stereo not drawn)
inactive: S. cerevisiae deletion strains, locus YAR019C, strain CDC15, active compounds read low 0.969 | S. cerevisiae deletion strains, locus YBL105C, strain PKC1, active compounds read low 0.962 | S. cerevisiae deletion strains, locus YBR135W, strain CKS1, active compounds read low 0.974 | S. cerevisiae deletion strains, locus YBR136W, strain MEC1, active compounds read low 0.947 | S. cerevisiae deletion strains, locus YBR160W, strain CDC28, active compounds read low 0.975 | S. cerevisiae deletion strains, locus YDL017W, strain CDC7, active compounds read low 0.965 | S. cerevisiae deletion strains, locus YDL028C, strain MPS1, active compounds read low 0.975 | [2] 0.965 | S. cerevisiae deletion strains, locus YDL108W, strain KIN28, active compounds read low 0.976 | S. cerevisiae deletion strains, locus YDL132W, strain cdc53, active compounds read low 0.975 | S. cerevisiae deletion strains, locus YDL214C, strain PRR2, active compounds read low 0.936 | S. cerevisiae deletion strains, locus YDR052C, strain DBF4, active compounds read low 0.97 | S. cerevisiae deletion strains, locus YDR054C, strain cdc34, active compounds read low 0.958 | S. cerevisiae deletion strains, locus YDR226W, strain ADK1, active compounds read low 0.967 | S. cerevisiae deletion strains, locus YDR477W, strain SNF1, active compounds read low 0.949 | S. cerevisiae deletion strains, locus YER123W, strain YCK3, active compounds read low 0.939 | S. cerevisiae deletion strains, locus YER133W, strain GLC7, active compounds read low 0.952 | S. cerevisiae deletion strains, locus YFL009W, strain cdc4, active compounds read low 0.973 | S. cerevisiae deletion strains, locus YFL029C, strain CAK1, active compounds read low 0.945 | S. cerevisiae deletion strains, locus YFR003C, strain YPI1, active compounds read low 0.961 | S. cerevisiae deletion strains, locus YFR019W, strain FAB1, active compounds read low 0.967 | S. cerevisiae deletion strains, locus YFR028C, strain CDC14, active compounds read low 0.961 | S. cerevisiae deletion strains, locus YGR040W, strain KSS1, active compounds read low 0.94 | S. cerevisiae deletion strains, locus YGR052W, strain FMP48, active compounds read low 1.02 | S. cerevisiae deletion strains, locus YGR092W, strain DBF2, active compounds read low 0.935 | [4] 0.887 | [10] 0.914 | S. cerevisiae deletion strains, locus YHR082C, strain KSP1, active compounds read low 0.975 | S. cerevisiae deletion strains, locus YHR205W, strain SCH9, active compounds read low 0.934 | S. cerevisiae deletion strains, locus YIL147C, strain SLN1, active compounds read low 0.959 | [11] 0.941 | S. cerevisiae deletion strains, locus YJL128C, strain PBS2, active compounds read low 0.943 | S. cerevisiae deletion strains, locus YJL157C, strain FAR1, active compounds read low 0.968 | S. cerevisiae deletion strains, locus YJR016C, strain ILV3, active compounds read low 0.966 | S. cerevisiae deletion strains, locus YJR066W, strain TOR1 (second series), active compounds read low 0.901 | [12] 0.938 | S. cerevisiae deletion strains, locus YKL048C, strain ELM1, active compounds read low 0.968 | S. cerevisiae deletion strains, locus YKL067W, strain YNK1, active compounds read low 0.956 | S. cerevisiae deletion strains, locus YKL101W, strain HSL1, active compounds read low 0.927 | S. cerevisiae deletion strains, locus YKL193C, strain SDS22, active compounds read low 0.976 | S. cerevisiae deletion strains, locus YKL203C, strain TOR2, active compounds read low 0.965 | [13] 0.889 | S. cerevisiae deletion strains, locus YLR133W, strain CKI1, active compounds read low 0.948 | S. cerevisiae deletion strains, locus YLR403W, strain SFP1, active compounds read low 0.929 | S. cerevisiae deletion strains, locus YML070W, strain DAK1, active compounds read low 0.949 | S. cerevisiae deletion strains, locus YMR001C, strain CDC5, active compounds read low 0.969 | S. cerevisiae deletion strains, locus YMR205C, strain PFK2 (second series), active compounds read low 0.95 | S. cerevisiae deletion strains, locus YMR277W, strain FCP1, active compounds read low 0.97 | S. cerevisiae deletion strains, locus YNL006W, strain LST8, active compounds read low 0.988 | S. cerevisiae deletion strains, locus YNL020C, strain ARK1, active compounds read low 0.939 | S. cerevisiae deletion strains, locus YNL161W, strain CBK1, active compounds read low 0.962 | [14] 0.939 | S. cerevisiae deletion strains, locus YNL207W, strain RIO2, active compounds read low 0.97 | S. cerevisiae deletion strains, locus YNL222W, strain SSU72, active compounds read low 0.968 | S. cerevisiae deletion strains, locus YNL307C, strain MCK1 (second series), active compounds read low 0.974 | S. cerevisiae deletion strains, locus YOL078W, strain AVO1, active compounds read low 0.975 | S. cerevisiae deletion strains, locus YOL136C, strain PFK27, active compounds read low 0.946 | S. cerevisiae deletion strains, locus YOR061W, strain CKA2, active compounds read low 0.94 | S. cerevisiae deletion strains, locus YOR119C, strain RIO1, active compounds read low 0.949 | [15] 0.918 | S. cerevisiae deletion strains, locus YOR329C, strain SCD5, active compounds read low 0.97 | S. cerevisiae deletion strains, locus YPL031C, strain PHO85, active compounds read low 0.932 | S. cerevisiae deletion strains, locus YPL153C, strain RAD53, active compounds read low 0.958 | S. cerevisiae deletion strains, locus YPL204W, strain HRR25, active compounds read low 0.948 | S. cerevisiae deletion strains, locus YPL209C, strain IPL1, active compounds read low 0.975 | [16] 0.879 | S. cerevisiae deletion strains, locus YPR025C, strain CCL1, active compounds read low 0.966 | S. cerevisiae deletion strains, locus YPR106W, strain ISR1, active compounds read low 0.971 | S. cerevisiae deletion strains, locus YPR111W, strain DBF20, active compounds read low 0.97 | S. cerevisiae deletion strains, strain NNK1, active compounds read low 0.958 | S. cerevisiae deletion strains, strain TSCII, active compounds read low 0.965

Cc1ncc(C[n+]2csc(CCO)c2C)c(=O)[nH]1
inactive: [4] 1.04 | [10] 1.05 | [11] 0.991 | [12] 0.984 | [13] 0.979 | [14] 0.976 | [15] 1.03 | [16] 1.05

O=c1[nH]c2cc([N+](=O)[O-])c([N+](=O)[O-])cc2[nH]c1=O
inactive: [1] 0.998 | S. cerevisiae deletion strains, locus YAL040C, strain CLN3, active compounds read low 1.03 | S. cerevisiae deletion strains, locus YCL061C, strain MRC1 (second series), active compounds read low 1 | S. cerevisiae deletion strains, locus YDR363W, strain ESC2, active compounds read low 0.986 | S. cerevisiae deletion strains, locus YER002W, strain NOP16, active compounds read low 0.996 | [3] 1 | S. cerevisiae deletion strains, locus YGR229C, strain SMI1, active compounds read low 0.977 | [5] 0.987 | S. cerevisiae deletion strains, locus YMR263W, strain SAP30, active compounds read low 1 | S. cerevisiae deletion strains, locus YNL128W, strain TEP1, active compounds read low 1.01 | [6] 1.01 | S. cerevisiae deletion strains, locus YNL175C, strain NOP13, active compounds read low 1.01 | S. cerevisiae deletion strains, locus YNL197C, strain WHI3, active compounds read low 0.989 | S. cerevisiae deletion strains, locus YNL224C, strain SQS1, active compounds read low 0.989 | [7] 0.986 | S. cerevisiae deletion strains, locus YOR083W, strain WHI5 (second series), active compounds read low 0.969 | [8] 0.988 | [9] 1

From PubChem BioAssay AID1159580 (chemical genetic matrix, 2015)
